Records with an inconclusive call do not appear. Active and inactive are the calls of the source. Unless noted, calls come from the whole dose curve; as a rule, active = well fitted curve in the direction sought with a large enough effect; inconclusive = small, poorly fitted or top-dose-only effect, or another doubt; inactive = no such curve, though single readings can be large; an effect the other way counts as inactive or inconclusive.
Assays:
[1] = qHTS profiling of the MIPE4 collection as inhibitors of Plasmodium falciparum (3D7) proliferation (AID 743344; call rule not given here;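 note: scaled between DMSO vehicle wells and 0.29 µM artemisinin as full inhibition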); conditions: P. falciparum 3D7 in erythrocytes, SYBR Green DNA fluorescence, 72 h; at 28.5 µM unless noted
Method in brief: (§1)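 Parasite DNA was quantified by SYBR Green I fluorescence (ex 485, em 535 nm) after overnight lysis in saponin/Triton buffer at room temperature. Cultures at 0.3% parasitemia and 2.5% hematocrit were first exposed to compound for 72 h at 37 C; signals were normalised to artemisinin (0.29 uM) and vehicle wells.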

[2] = qHTS profiling of the MIPE4 collection as inhibitors of Plasmodium falciparum (DD2) proliferation (AID 743345; call rule not given here); conditions: P. falciparum Dd2 in erythrocytes, SYBR Green DNA, 72 h; at 28.5 µM unless noted
Method in brief: as §1

[3] = qHTS profiling of the MIPE4 collection as inhibitors of Plasmodium falciparum (DD2) proliferation (Rep 2) (AID 743346; call rule not given here); conditions: P. falciparum Dd2 in erythrocytes, SYBR Green DNA, 72 h; at 28.5 µM unless noted
Method in brief: as §1

[4] = qHTS profiling of the MIPE4 collection as inhibitors of Plasmodium falciparum (HB3) proliferation (AID 743347; call rule not given here;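 note: plate controls were DMSO vehicle wells for no effect and artemisinin wells for full effect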); conditions: P. falciparum HB3 in erythrocytes, SYBR Green DNA, 72 h; at 28.5 µM unless noted
Method in brief: as §1

[5] = High-throughput drug toxicity screening in the BPDCN cell line Gen2.2 (AID 1224824; call rule not given here;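 note: cells exposed to compounds for 48 h before reading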); conditions: Gen2.2 BPDCN cells; at 45.8 µM (top of the series) unless noted
Method in brief: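 Seed 500 exponentially growing Gen2.2 cells/well; add compounds by pin tool; incubate 48 h, 37 °C, 5% CO2; add CellTiter-Glo, 15 min RT; read luminescence. % activity vs DMSO (100%) and bortezomib (0%).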

[6] = High-throughput drug toxicity screening in the BPDCN cell line Cal-1 (AID 1224825; call rule not given here); conditions: Cal-1 BPDCN cell viability, qHTS; at 45.8 µM (top of the series) unless noted
Method in brief: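 CellTiter-Glo luminescence after 48 h compound exposure; percent activity scaled with DMSO as 100% and bortezomib (9.2 uM final) as 0%. Cal-1 cells seeded at 500/well in RPMI, 10% FBS, no phenol red.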

[7] = qHTS assay for measurement of the activity of small molecule inhibitors on Zika virus induced Caspase-3 activity in human iPSC derived neural progenitor cells (hNPCs) (AID 1224857); note: % of control where 0% means no effect; nearly all actives have a fitted effect of over 65% in size
Method in brief: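 Zika virus (2 FFU/cell) infection of human iPSC-derived NPCs, 6 h, following 1 h compound preincubation. Read-out: Caspase-Glo 3/7 luminescence.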

[8] = qHTS assay for measurement of the activity of small molecule inhibitors on Zika virus induced Caspase-3 activity in human astrocytoma cells (AID 1224859);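 note: plate controls were ZIKV-infected untreated cells for no effect and uninfected cells for full effect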
Method in brief: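 Caspase activation in ZIKV-infected SNB-19 cells (2 FFU/cell, 6 h) measured by Caspase-Glo 3/7 luminescence after 30 min RT; compound pre-incubated 1 h; normalised to uninfected and infected controls.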

[9] = qHTS Screen of the MIPE 4.0 Collection Against Ewings Sarcoma (RDES) (AID 1259252); note: nearly all actives have a fitted effect of over 35% in size; note: potency is the fitted concentration of half-maximal effect
Method in brief: (§2)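 Dose series incubated 48 h with cells in RPMI plus 5% FBS, glutamine and penicillin/streptomycin; cell viability then quantified via CellTiter-Glo.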

[10] = qHTS Screen of the MIPE 4.0 Collection Against Ewings Sarcoma (TC71) (AID 1259253); note: nearly all actives have a fitted effect of over 40% in size; note: potency is the fitted concentration of half-maximal effect
Method in brief: as §2

[11] = P-glycoprotein substrates identified in KB-3-1 adenocarcinoma cell line, qHTS therapeutic library screen (AID 1346986); note: nearly all actives have a fitted effect of over 60% in size
Method in brief: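 In 1536-well format, 500 cells/well received pinned compound titrations and were incubated 72 h, 5% CO2. Viability was read by CellTiter-Glo; cytotoxic if AC50 < 10 uM and efficacy >50%.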

[12] = qHTS profiling for inhibitors of Plasmodium falciparum (HB3) proliferation (AID 743324); conditions: Plasmodium falciparum HB3 blood-stage proliferation; at 28.7 µM (top of the series) unless noted;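 note: 100% = DMSO vehicle wells and 0% = artemisinin-treated control wells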
Method in brief: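 SYBR Green fluorescence (485 ex/535 em) of lysed cultures, incubated overnight at room temperature in the dark, quantifies parasite DNA. Infected erythrocytes at 0.3% parasitemia and 2.5% hematocrit were exposed 72 h; values normalized to DMSO and 0.29 uM artemisinin controls.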

[13] = qHTS Screen of the MIPE 4.0 Collection Against Ewings Sarcoma (EW8) (AID 1259255);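 note: 100% = DMSO-treated cells and 0% = medium-only wells without cells; nearly all actives have a fitted effect of over 35% in size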
Method in brief: as §2

[14] = qHTS Screen of the MIPE 4.0 Collection Against Ewings Sarcoma (TC32) (AID 1259256);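 note: 100% = DMSO-treated cells and 0% = medium-only wells without cells; nearly all actives have a fitted effect of over 45% in size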
Method in brief: as §2

[15] = Identifying Small Molecule Inhibitors of Pancreatic Cancer Stem Cells (A2780, Spheroid) (AID 1259357); conditions: Potency: A2780 spheroid viability;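 note: spheroids pre-formed over 14 days in stem cell medium on hydrogel; compound exposure lasted 48 h before the ATP luminescence read; 100% = DMSO treated cells and 0% = wells without cells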
Method in brief: (§3)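 Endpoint: ATP-based luminescence, 48 h drug exposure. Bortezomib at 9.2 uM final as full-kill control; DMSO vehicle as negative control; activity normalized between vehicle and cell-free wells.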

[16] = Identifying Small Molecule Inhibitors of Pancreatic Cancer Stem Cells (SN12C, Adherent) (AID 1259358);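 note: cell survival measured after 48 h of compound exposure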
Method in brief: as §3

[17] = Identifying Small Molecule Inhibitors of Pancreatic Cancer Stem Cells (SN12C, Spheroid) (AID 1259360); conditions: Potency: SN12C spheroid viability;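 note: 100% = DMSO-treated cells and 0% = wells without cells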
Method in brief: as §3

[18] = Identifying Small Molecule Inhibitors of Pancreatic Cancer Stem Cells (A278, Adherent) (AID 1259361);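 note: viability read after 48 h compound exposure; 100% = DMSO-treated cells and 0% = cell-free media-only wells; nearly all actives have a fitted effect of over 35% in size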
Method in brief: as §3

| SMILES | parasite growth, % of DMSO control [1] [%] | parasite growth remaining, % of DMSO control (lower = more inhibition) [2] [%] | parasite growth, % of control (lower = inhibition) [3] [%] | growth, % of control [4] [%] | cell viability, % of control (lower = more cytotoxic) [5] [%] | viability (% of control) [6] [%] | Potency [7] | Potency [8] | Potency [9] | Potency [10] | Potency [11] | remaining proliferation (% of control), lower = more inhibition [12] [%] | Potency [13] | Potency [14] | Potency [15] | Potency [16] | Potency [17] | IC50 (viability decrease) [18] |
| --- | --- | --- | --- | --- | --- | --- | --- | --- | --- | --- | --- | --- | --- | --- | --- | --- | --- | --- |
| Cc1ccc2c(=O)c3cccc(CC(=O)O)c3oc2c1C | 95.5 | 94 | 76.8 | 101 | 78 | 50.1 | inactive | inactive | 18.7 µM (active) | 18.7 µM (active) | inactive |  |  |  |  |  |  |  |
| CN1C(=O)C(Cc2c[nH]c3ccccc23)NC1=S (configuration not stated) | 338 | 99 | 123 | 245 | 70.1 | 106 | inactive | inactive | inactive |  | inactive | 73.5 | inactive | inactive | inactive | inactive | inactive | inactive |
| CCCCCCCCCCCCCC(=O)N[C@H](CO)[C@H](O)c1ccc([N+](=O)[O-])cc1 | 55.9 | 85.8 | 33 | 24.3 | 1.84 | 5.68 | inactive | inactive | inactive |  |  | 73.2 | inactive |  | inactive |  |  |  |
| COC1CCC(C(=O)c2ccc3nc4c(cc3c2)CCCO4)CC1 (configuration not stated) | 21.8 | 31.2 | 15.9 | 11.8 | 98 | 85.9 | inactive | inactive | 13.2 µM (active) | 16.6 µM (active) |  |  |  |  |  |  |  |  |
| Cc1ccccc1C(C(=O)NC1CCCCC1)N(C(=O)CNc1ccc(C#N)cc1)c1cccc(F)c1 (configuration not stated) | 145 | 93.3 |  | 530 | 161 | 128 | inactive | inactive | inactive |  | inactive |  | inactive | inactive |  |  |  |  |
| CCCCCCCCCCCCCCCC(=O)O[C@H]1[C@@H](O)[C@@H](O)[C@@H]([C@H](NC(=O)[C@@H]2C[C@@H](CCC)CN2C)[C@H](C)Cl)O[C@@H]1SC | 31.4 | 11 | 20.4 |  | 218 | 94.5 | inactive | inactive | inactive | 13.2 µM (active) | inactive |  |  |  |  |  |  |  |
| COc1ccc(CCN(C)CCCOc2ccc(S(=O)(=O)c3[nH]c4ccccc4c3C(C)C)cc2)cc1OC | 31.8 | 26.3 | 16.3 | 42.9 | 14.1 | 9.08 | inactive | inactive | inactive | inactive |  | -1.05 |  |  |  |  |  |  |
| c1cc(OCCN2CCCCC2)cc(-c2n[nH]c3ccc(-c4ncn[nH]4)cc23)c1 | 8.07 | 9.76 | 9.96 | 3.58 | 107 | 20.5 | inactive | inactive | 10.5 µM (active) | 23.5 µM (active) |  |  |  |  |  |  |  |  |
